Measured values reported in PubChem BioAssay (Tox21).
Records with an inconclusive call do not appear. Calls of active or inactive are those of the source. Unless noted, the call rests on the fitted dose curve; in most records, active means well fitted curve in the direction sought with a large enough effect in the repeat runs; inconclusive means weak or mixed curves; inactive means no such curve, though single readings can be large; an effect the other way counts as inactive or inconclusive.

Experiments:
[1] = qHTS assay to identify small molecule agonists of the peroxisome proliferator-activated receptor delta (PPARd) signaling pathway - cell viability counter screen (AID 743211); further: nearly all actives have a fitted effect of over 55% in size
How it was run: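 Following 5 h plating at 37 C and 5% CO2, PPARd UAS-bla HEK293H cells took up test compounds for 17 h. Viability was quantified by luminescence 30 min after CellTiter-Glo addition at room temperature.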

[2] = biological target: Peroxisome proliferator-activated receptor delta (Homo sapiens) (UniProt Q03181); test: qHTS assay to identify small molecule agonists of the peroxisome proliferator-activated receptor delta (PPARd) signaling pathway (AID 743212; calls by dose curve)
Sequence of Peroxisome proliferator-activated receptor delta (Homo sapiens) (Q03181 whole entry, looked up): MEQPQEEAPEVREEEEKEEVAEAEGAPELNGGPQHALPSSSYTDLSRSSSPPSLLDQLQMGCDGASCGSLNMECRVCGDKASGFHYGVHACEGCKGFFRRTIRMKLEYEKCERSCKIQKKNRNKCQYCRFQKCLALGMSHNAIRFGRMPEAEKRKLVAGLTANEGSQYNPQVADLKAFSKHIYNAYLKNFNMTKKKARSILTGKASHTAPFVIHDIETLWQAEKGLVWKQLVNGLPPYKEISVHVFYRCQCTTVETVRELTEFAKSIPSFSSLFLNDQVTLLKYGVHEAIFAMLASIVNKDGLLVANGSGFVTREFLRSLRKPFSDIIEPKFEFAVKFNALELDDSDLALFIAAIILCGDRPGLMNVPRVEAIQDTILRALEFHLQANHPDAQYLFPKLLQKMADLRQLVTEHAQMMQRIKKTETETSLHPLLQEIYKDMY
How it was run: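 Steps: seed PPARd-bla HEK293H cells; incubate 5 h, 37 C, 5% CO2; add compounds in DMSO; incubate, 37 C; add LiveBLAzer B/G FRET substrate; hold 2 h at room temperature; measure fluorescence.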

[3] = qHTS assay to identify small molecule antagonists of the peroxisome proliferator-activated receptor delta (PPARd) signaling pathway - cell viability counter screen (AID 743213); further: nearly all actives have a fitted effect of over 50% in size
How it was run: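 Agonist-stimulated (L165041, 300 nM final) HEK293H PPARd UAS-bla cells are exposed to compounds for 17 h at 37 C, and ATP-based luminescence (CellTiter-Glo) from the same wells reports cytotoxicity.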

[4] = biological target: Peroxisome proliferator-activated receptor delta (Homo sapiens) (UniProt Q03181); test: qHTS assay to identify small molecule antagonists of the peroxisome proliferator-activated receptor delta (PPARd) signaling pathway (AID 743215; active means well fitted inhibition curve with a large enough effect in the signal ratio in the repeat runs, not every such curve was filed as active; the % refers to the signal ratio; further: series mostly up to about 62 µM)
How it was run: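 HEK293H GeneBLAzer PPARd UAS-bla reporter cells; cpd + L165041 300 nM final, 17 h 37 C; LiveBLAzer B/G FRET substrate 2 h RT; fluorescence intensity read-out. Antagonist mode.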

[5] = qHTS assay to identify small molecule agonists of the farnesoid-X-receptor (FXR) signaling pathway - cell viability counter screen (AID 743218); further: nearly all actives have a fitted effect of over 45% in size
How it was run: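 Luminescence from CellTiter-Glo, read after 30 min at RT, reports viability of GeneBLAzer FXR-UAS-bla HEK 293T cells treated 16 h with compounds in the wells used for the beta-lactamase reporter.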

[6] = qHTS assay to identify small molecule antagonists of the farnesoid-X-receptor (FXR) signaling pathway - cell viability counter screen (AID 743221; active means well fitted cell-killing curve with a large enough effect in the repeat runs, not every such curve was filed as active; further: nearly all actives have a fitted effect of over 50% in size)
How it was run: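 Compound effects on cell number were measured as CellTiter-Glo luminescence in HEK 293T cells expressing FXR-UAS-bla, after 16 h at 37 C with 50 uM CDCA (final).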

[7] = biological target: Bile acid receptor (Homo sapiens) (UniProt Q96RI1); test: qHTS assay to identify small molecule antagonists of the farnesoid-X-receptor (FXR) signaling pathway (AID 743217; active means well fitted inhibition curve with a large enough effect in the signal ratio in the repeat runs, not every such curve was filed as active; the % refers to the signal ratio)
Sequence of Bile acid receptor (Homo sapiens) (Q96RI1 whole entry, looked up): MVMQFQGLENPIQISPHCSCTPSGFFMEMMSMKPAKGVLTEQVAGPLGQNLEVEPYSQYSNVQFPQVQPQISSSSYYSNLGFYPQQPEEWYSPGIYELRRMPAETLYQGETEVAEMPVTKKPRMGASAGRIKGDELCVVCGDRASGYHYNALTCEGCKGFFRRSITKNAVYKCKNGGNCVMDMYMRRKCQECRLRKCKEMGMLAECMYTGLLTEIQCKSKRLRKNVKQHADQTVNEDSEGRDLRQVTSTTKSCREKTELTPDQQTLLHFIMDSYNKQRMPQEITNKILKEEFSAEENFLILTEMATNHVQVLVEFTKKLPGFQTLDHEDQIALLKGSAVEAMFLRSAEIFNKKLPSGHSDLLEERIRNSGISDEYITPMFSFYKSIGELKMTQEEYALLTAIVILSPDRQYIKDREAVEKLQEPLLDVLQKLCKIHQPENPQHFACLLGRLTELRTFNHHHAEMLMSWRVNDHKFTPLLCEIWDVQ
How it was run: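 Read-out: beta-lactamase FRET fluorescence (LiveBLAzer B/G substrate, 2 h, room temperature) in GeneBLAzer FXR-UAS-bla HEK 293T cells. Compounds were co-dosed with 50 uM chenodeoxycholic acid (final) and incubated 16 h at 37 °C.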

[8] = biological target: Bile acid receptor (Homo sapiens) (UniProt Q96RI1); test: qHTS assay to identify small molecule agonists of the farnesoid-X-receptor (FXR) signaling pathway (AID 743220; active means well fitted activation curve with a large enough effect in the signal ratio in the repeat runs, not every such curve was filed as active; the % refers to the signal ratio)
How it was run: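 FXR-UAS-bla HEK 293T cells carrying a UAS-driven beta-lactamase reporter were plated for 5 h at 37C/5% CO2, then exposed to DMSO-dissolved Tox21 10K compounds for 16 h at 37C. A LiveBLAzer B/G FRET substrate was loaded for 2 h at room temperature before fluorescence reading.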

[9] = biological target: Vitamin D3 receptor (Homo sapiens) (UniProt P11473); test: qHTS assay to identify small molecule agonists of the vitamin D receptor (VDR) signaling pathway (AID 743222; calls by dose curve)
Sequence of Vitamin D3 receptor (Homo sapiens) (P11473 whole entry, looked up): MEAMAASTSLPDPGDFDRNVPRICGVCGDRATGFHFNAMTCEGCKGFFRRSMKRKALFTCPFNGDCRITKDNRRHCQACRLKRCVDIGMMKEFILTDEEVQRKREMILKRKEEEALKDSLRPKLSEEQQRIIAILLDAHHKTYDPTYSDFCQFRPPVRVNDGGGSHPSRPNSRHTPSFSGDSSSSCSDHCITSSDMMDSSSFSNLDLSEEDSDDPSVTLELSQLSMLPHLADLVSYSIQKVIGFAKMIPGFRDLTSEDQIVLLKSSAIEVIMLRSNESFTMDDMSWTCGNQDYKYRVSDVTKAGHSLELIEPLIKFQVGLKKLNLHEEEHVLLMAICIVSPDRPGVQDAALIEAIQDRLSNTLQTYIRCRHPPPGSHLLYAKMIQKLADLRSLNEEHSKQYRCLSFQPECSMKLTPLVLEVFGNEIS
How it was run: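 Beta-lactamase reporter readout (LiveBLAzer B/G FRET, 2 h RT) in VDR-bla cells after 16 h compound treatment at 37C, 5% CO2; cells pre-incubated 4 h before pin transfer of DMSO solutions.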

[10] = biological target: Vitamin D3 receptor (Homo sapiens) (UniProt P11473); test: qHTS assay to identify small molecule antagonists of the vitamin D receptor (VDR) signaling pathway (AID 743223; active means well fitted inhibition curve with a large enough effect in the signal ratio in the repeat runs, not every such curve was filed as active; the % refers to the signal ratio)
How it was run: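 Beta-lactamase activity in VDR-bla cells is measured by FRET substrate fluorescence (2 h, room temperature) after cells spend 16 h at 37C with test compound and 3 nM final 1alpha,25-dihydroxyvitamin D3.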

Measured: Potency

CC1CC(OC(=O)c2ccccc2O)CC(C)(C)C1 (centres undefined)
inactive: [1] | [2] | [3] | [4] | [5] | [6]

O=C1O[C@H](CO)[C@@H](O)[C@H](O)[C@H]1O
inactive: all assays above

CC(C)(CO)COC(=O)C(C)(C)CO
inactive: all assays above

CCCCOCCOCCOC(=O)CCCCC(=O)OCCOCCOCCCC
inactive: all assays above

C=C(C)C(=O)OCCC[Si](OC)(OC)OC
inactive: [1] | [2] | [3] | [4] | [5] | [6]

CNC[C@H](O)[C@@H](O)[C@H](O)[C@H](O)CO
inactive: all assays above

O=C(c1ccc(O)cc1)c1ccc(O)cc1O
not listed: [9] | [10]
inactive: all other assays above

CCCCNC(N)=O
inactive: all assays above

C=CC(=O)OCCCCCCCC(C)C
inactive: all assays above

c1ccc2ccccc2c1
inactive: all assays above

c1ccc2[nH]cnc2c1
inactive: all assays above

CCCCCCCCCCCCOCC1CO1 (centres undefined)
not listed: [10]
inactive: all other assays above

CCCCOCCO
inactive: all assays above

Cc1cc(=O)[nH]c(C(C)C)n1
inactive: all assays above

CCc1ccccc1O
inactive: all assays above

O=S(=O)(O)CCS
not listed: [9] | [10]
inactive: all other assays above

OCC1CCCO1 (centres undefined)
inactive: all assays above

O=Nc1ccc(O)cc1
not listed: [9] | [10]
inactive: all other assays above

CC(C)Cc1ccccc1
inactive: [1] | [2] | [3] | [4] | [5] | [6]

CCOC(=O)[C@H](CCc1ccccc1)N[C@@H](C)C(=O)N1Cc2ccccc2C[C@H]1C(=O)O
inactive: all assays above

Clc1cc(Cl)c(Cl)cc1Cl
inactive: [1] | [2] | [3] | [4] | [5] | [6]

O=C(Cl)c1c(Cl)c(Cl)c(C(=O)Cl)c(Cl)c1Cl
not listed: [9] | [10]
inactive: all other assays above

CCC(C)C=O (centres undefined)
not listed: [10]
inactive: all other assays above

O=C(O)c1ccc([N+](=O)[O-])cc1
inactive: all assays above
